# Measured values: PubChem BioAssay (NCI)
# About 83,000 compounds went through this panel and 20% of them were active in at least one assay; those are over-represented in the sample as a whole.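 Activity criterion: percent growth below 10, measured after cells in 96-well plates were exposed to a single compound concentration for 48 hours.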 Unmarked numbers belong to inactive results. Calls of active or inactive are those of the source.
# Tested on: A498 renal
# Assay: NCI-60 one-dose screen, 48 h (100 = growth as untreated, 0 = no growth, -100 = all killed)
# Settings: 10 µM
row,SMILES,growth
1,CC(=O)Nc1nc2c(s1)CC[C@@]1(C)C2=CC[C@H]2[C@@H]3CC[C@H](O)[C@@]3(C)CC[C@@H]21,67.8%
2,COc1ccc(/C(C)=C(\c2ccc(OCCN3CCOCC3)cc2)c2ccc(OC(=O)Cc3ccccc3)cc2)cc1,108%
3,O=C(O)C(O)C(O)C1[O][Sb]([c]2ccc([N+](=O)[O-])cc2)[O]C1CO (stereo not given),83.6%
4,Fc1c[c-]c(-c2ccccn2)c(F)c1.[CH3-].[Pt+2].c1ccc([PH+](c2ccccc2)c2ccccn2)cc1,-21% (active)
5,CCCCCCCCOC(=O)CCN1CC1,84.2%
6,O=C1N[C@@H]2[C@@H](O)[C@@H](O)[C@H](O)C[C@H]2c2cc3c(c(O)c21)OCO3,-53.4% (active)
7,O=P(Oc1ccc(Cl)cc1)(N1CC1)N1CC1,97.4%
8,O=C1CC2(CC3(Cl)C(Cl)=C(Cl)C2(Cl)C3(Cl)Cl)C(=O)O1 (stereo not given),98.9%
9,COc1ccc(/C=C/c2cc(OC)c(OC)c(OC)c2)cc1NC(=O)/C=C/c1ccc(F)cc1,-3.96% (active)
10,Nc1cc2nc3ccccc3nc2cc1N,78.3%
11,CN[C@@]1(c2ccccc2Cl)CCCC[C@@H]1NCC1CCCO1 (stereo not given in full),94.4%
12,COc1cc2c(cc1OCCCn1c(-c3ccccn3)nc3ccccc31)N=C[C@@H]1CCCN1C2=O,-72.1% (active)
13,O=C(CC1(O)C(=O)Nc2ccc(Cl)cc21)c1ccc(C(=O)NCC2CCC3(CC2)OOC2(CCCCC2)OO3)cc1 (stereo not given),26.9%
14,CNC12C3C4C1C1C2C3C41C(=O)N[C@H](C(=O)N(C)[C@H](C[C@@H](OC(C)=O)c1nc(C(=O)N[C@@H](Cc2ccccc2)C[C@H](C)C(=O)OC)cs1)C(C)C)C1CC1 (stereo not given in full),21.3%
15,c1cc2c(c3c1CCNC3)OCO2,118%
